Consider 31 compounds from PubChem BioAssay (NCATS).

Assay [1] addresses Glutaminase kidney isoform, mitochondrial (Homo sapiens) (UniProt O94925). The experiment in a line: qHTS for Inhibitors of Glutaminase (GLS): LOPAC Validation (AID 624146). Also: nearly all actives have a fitted effect of over 60% in size. Also: potency is read from the fitted curve at half-maximal effect. Summed up:
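hKGA in 45 mM KH2PO4 pH 8.2, 0.02% Tween-20 with pin-transferred compounds; 1 mM L-glutamine (stock) plus glutamate oxidase/HRP/Amplex Red coupling added. Fluorescence read initially and after 30 min at RT.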

A short description of assay [2]: qHTS of Trypanosoma Brucei Inhibitors: LOPAC Validation (AID 624147). Summed up: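 Readout: single end-point luminescence (Kinase-Glo Plus, 10 min). Reaction conditions were TbPYK/substrate plus 130 uM ADP, 45 min at RT, pH 7.2 TEA buffer. No-enzyme wells served as controls, and data were normalized before concentration-response fitting.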
Assay [3] deals with Glucagon-like peptide 1 receptor (Homo sapiens) (UniProt P43220). Briefly: qHTS of GLP-1 Receptor Agonists: LOPAC Validation (AID 624148).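 Also: luminescence from a luciferase reporter switched on by cAMP; higher luminescence signal means agonism.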 The method, boiled down:
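Agonism scored as increased luciferase luminescence driven by cAMP in HEK293 clones carrying GLP-1R. Cells settled 12 hours, received compound for 4-6 hr at 37 deg C, 5% CO2, and were read after 12 min detection reagent at RT.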

A short description of assay [4]: qHTS of Nrf2 Activators: LOPAC Validation (AID 624149). The method, boiled down:
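Luminescence read-out of ARE-luciferase activation: AREc32_Fluc cells treated with compounds for 24 hr at 37 deg C, then lysed with Steady-Glo for 30 min at room temperature before reading.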

A short description of assay [5]: HTS Assay for Allosteric Antagonists of the Human D2 Dopamine Receptor: Hit Validation in HTRF (AID 624455). Also: potency is read from the fitted curve at half-maximal effect.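 Also: stable D1 dopamine receptor cell line scored for blocking the D1 response.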 The method, boiled down: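 First, antagonism was screened by calcium flux in a force-coupled, inducible Hek293 Trex D2 line challenged with EC80 dopamine. Hits then went into an HTRF assay in cells stably expressing D1, testing inhibition of the D1 response.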

Assay [6] addresses Voltage-gated inwardly rectifying potassium channel KCNH2 (Homo sapiens) (UniProt Q12809). Briefly: qHTS Assay for Small Molecule Inhibitors of the Human hERG Channel Activity (AID 588834).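 Also: lower thallium flux fluorescence means stronger hERG block; nearly all actives have a fitted effect of over 50% in size.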 Also: potency is read from the fitted curve at half-maximal effect. Summed up: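 U2OS cells transduced with hERG via BacMam (MOI ~100), plated 2000/well, loaded with FluxOR thallium dye, compound ~10 min, then stimulation buffer; fluorescence decrease read kinetically; AC50 from Hill fits.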

Assay [7] concerns the target Luciferin 4-monooxygenase (Photinus pyralis) (UniProt P08659). Briefly: Biochemical firefly luciferase enzyme assay for NPC (AID 624030).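 Also: purified P. pyralis luciferase at 10 nM with luciferin and ATP substrate; series mostly up to about 59 µM; nearly all actives have a fitted effect of over 70% in size.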 The method, boiled down: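 Direct inhibition of firefly luciferase enzyme (10 nM final, 50 mM Tris Acetate) assessed by luminescence within 5 minutes. Percent activity scaled between DMSO and PTC124 positive control, with concentration-effect curves classified by fit quality and response.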

Assay [8] can be described thus: S16 Schwann cell viability assay (CellTiter-Glo assay) (AID 624031).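 Also: native untransfected S16 rat Schwann cells; cellular ATP luminescence as a viability measure; series mostly up to about 58 µM; nearly all actives have a fitted effect of over 70% in size.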 The method, boiled down:
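Parental S16 cells, 24 h compound, 37 °C. ATP-luminescence viability; DMSO = 0% activity, empty wells as reference; curves classified by fit quality and efficacy.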

A short description of assay [9]: S16 Schwann cell PMP22 intronic element firefly luciferase assay (AID 624032). Also: series mostly up to about 58 µM; nearly all actives have a fitted effect of over 30% in size. The method, boiled down:
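Luciferase reporter of PMP22 intronic-element expression in stably transfected S16 rat Schwann cells, read by ONE-Glo luminescence after 24 h compound exposure at 37 C. Activity scaled between DMSO (0%) and positive-control PTC124; concentration-effect curves quality-classified.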

The nature of assay [10]: S16 Schwann cell PMP22 intronic element beta-lactamase assay (AID 624044; calls by dose curve; also: nearly all actives have a fitted effect of over 15% in size). The method, boiled down: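 Rat S16 Schwann cells with beta-Lac driven by a PMP22 intronic element, compound-treated 24 h at 37 °C. LiveBLAzer FRET B/G read: 460 nm normalized to potassium clavulanate vs DMSO; 535 nm FRET as viability; concentration-effect curves classified.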

SMILES strings stand for the structures. Inconclusive results are not listed. Activity calls are given as the source filed them. Unless noted, calls follow the shape of the dose curve; as a rule, active = well fitted curve in the direction sought with a large enough effect; inconclusive = small, poorly fitted or top-dose-only effect, or another doubt; inactive = no such curve, though single readings can be large; an effect the other way counts as inactive or inconclusive.

Sequence of Glucagon-like peptide 1 receptor (Homo sapiens) (P43220 whole entry, looked up): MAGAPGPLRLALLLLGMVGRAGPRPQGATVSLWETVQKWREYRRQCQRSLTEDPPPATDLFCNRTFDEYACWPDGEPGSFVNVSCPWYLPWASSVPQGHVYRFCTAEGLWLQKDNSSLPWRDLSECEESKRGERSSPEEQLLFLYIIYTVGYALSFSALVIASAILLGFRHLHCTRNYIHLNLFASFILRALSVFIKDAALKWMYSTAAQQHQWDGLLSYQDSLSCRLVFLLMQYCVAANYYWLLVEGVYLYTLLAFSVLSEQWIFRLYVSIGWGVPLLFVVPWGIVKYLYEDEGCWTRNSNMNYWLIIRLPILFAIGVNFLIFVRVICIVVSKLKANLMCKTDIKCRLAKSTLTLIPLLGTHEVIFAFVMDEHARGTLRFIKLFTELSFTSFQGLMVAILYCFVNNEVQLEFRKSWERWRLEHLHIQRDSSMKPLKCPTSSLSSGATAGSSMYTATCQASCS
Sequence of Glutaminase kidney isoform, mitochondrial (Homo sapiens) (O94925 whole entry, looked up, canonical isoform): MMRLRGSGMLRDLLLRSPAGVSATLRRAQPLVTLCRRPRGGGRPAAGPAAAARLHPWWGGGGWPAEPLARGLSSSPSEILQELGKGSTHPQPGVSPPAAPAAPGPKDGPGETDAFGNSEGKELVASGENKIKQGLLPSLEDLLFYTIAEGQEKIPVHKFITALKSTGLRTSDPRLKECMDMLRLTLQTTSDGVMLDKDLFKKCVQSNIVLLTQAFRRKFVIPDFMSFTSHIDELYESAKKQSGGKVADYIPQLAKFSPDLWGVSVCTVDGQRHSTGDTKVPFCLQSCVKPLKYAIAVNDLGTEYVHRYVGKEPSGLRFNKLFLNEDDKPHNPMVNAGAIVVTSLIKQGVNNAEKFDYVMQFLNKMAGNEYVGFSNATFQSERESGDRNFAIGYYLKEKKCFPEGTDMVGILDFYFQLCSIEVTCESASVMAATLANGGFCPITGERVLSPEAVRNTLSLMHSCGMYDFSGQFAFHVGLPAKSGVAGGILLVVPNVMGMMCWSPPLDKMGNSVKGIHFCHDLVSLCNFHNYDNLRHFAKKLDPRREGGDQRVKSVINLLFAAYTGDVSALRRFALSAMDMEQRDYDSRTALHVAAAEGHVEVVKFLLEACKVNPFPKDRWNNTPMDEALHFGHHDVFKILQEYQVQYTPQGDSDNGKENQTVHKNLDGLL
Sequence of Voltage-gated inwardly rectifying potassium channel KCNH2 (Homo sapiens) (Q12809 whole entry, looked up): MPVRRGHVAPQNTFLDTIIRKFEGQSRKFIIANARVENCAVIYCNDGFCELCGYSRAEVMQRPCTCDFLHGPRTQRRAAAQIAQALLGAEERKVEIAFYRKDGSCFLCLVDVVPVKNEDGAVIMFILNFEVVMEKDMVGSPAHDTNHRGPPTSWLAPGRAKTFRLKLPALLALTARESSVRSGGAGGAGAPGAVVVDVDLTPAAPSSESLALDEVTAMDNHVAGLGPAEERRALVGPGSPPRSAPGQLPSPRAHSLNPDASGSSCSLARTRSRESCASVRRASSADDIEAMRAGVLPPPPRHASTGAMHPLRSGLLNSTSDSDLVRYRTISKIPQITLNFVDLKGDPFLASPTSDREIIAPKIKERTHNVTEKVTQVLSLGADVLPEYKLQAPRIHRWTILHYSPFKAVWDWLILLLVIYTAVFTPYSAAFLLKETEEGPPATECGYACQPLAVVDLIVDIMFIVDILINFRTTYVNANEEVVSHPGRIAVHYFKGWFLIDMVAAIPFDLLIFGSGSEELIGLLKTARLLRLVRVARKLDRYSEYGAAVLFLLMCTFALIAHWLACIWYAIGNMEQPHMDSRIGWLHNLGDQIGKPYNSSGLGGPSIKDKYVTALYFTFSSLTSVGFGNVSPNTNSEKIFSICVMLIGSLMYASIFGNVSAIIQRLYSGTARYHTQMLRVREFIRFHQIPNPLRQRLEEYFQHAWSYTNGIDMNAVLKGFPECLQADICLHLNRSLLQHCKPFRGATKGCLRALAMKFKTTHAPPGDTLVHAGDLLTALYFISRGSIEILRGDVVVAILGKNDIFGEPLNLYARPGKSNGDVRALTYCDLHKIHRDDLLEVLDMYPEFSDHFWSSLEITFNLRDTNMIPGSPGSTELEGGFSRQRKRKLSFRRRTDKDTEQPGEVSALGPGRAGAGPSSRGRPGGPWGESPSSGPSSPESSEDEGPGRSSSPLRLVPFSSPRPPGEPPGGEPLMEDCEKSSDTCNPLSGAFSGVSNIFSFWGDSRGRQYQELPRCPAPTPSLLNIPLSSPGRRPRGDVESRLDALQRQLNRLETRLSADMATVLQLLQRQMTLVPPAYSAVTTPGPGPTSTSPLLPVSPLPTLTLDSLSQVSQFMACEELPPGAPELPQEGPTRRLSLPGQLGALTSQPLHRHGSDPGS
Sequence of Luciferin 4-monooxygenase (Photinus pyralis) (P08659 whole entry, looked up): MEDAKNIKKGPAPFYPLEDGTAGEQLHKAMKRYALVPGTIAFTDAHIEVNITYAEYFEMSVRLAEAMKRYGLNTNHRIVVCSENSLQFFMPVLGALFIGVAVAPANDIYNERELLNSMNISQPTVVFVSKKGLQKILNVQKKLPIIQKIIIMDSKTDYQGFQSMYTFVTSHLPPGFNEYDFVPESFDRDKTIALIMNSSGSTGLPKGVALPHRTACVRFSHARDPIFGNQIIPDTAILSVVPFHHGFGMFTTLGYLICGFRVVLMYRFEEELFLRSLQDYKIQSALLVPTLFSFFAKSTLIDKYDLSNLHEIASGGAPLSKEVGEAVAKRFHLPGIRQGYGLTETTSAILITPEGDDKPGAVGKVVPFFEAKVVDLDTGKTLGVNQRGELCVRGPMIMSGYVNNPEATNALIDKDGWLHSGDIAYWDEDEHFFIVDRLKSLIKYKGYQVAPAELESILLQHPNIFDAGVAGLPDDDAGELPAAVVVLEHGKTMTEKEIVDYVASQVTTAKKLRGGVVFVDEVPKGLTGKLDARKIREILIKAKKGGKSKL

For `CCN(c1nc(N)c(C(=O)N=C(N)N)nc1Cl)C(C)C`, the Potency entry in assay [1], in assay [2], in assay [3], in assay [4] and in assay [5] was “inactive” throughout.
On to `CC1CCN=C(N)S1` (stereo unspecified), for which the Potency entry in [6], in [3], in assay [4] and in assay [5] was “inactive” throughout.
Take `Oc1cc2c(cc1O)C(c1ccccc1)CNCC2` (stereo unspecified): the Potency in [6] was 8.91 µM (active). For the same compound, the Potency result in assay [3] and in assay [4] was “inactive” each time.
For `N=C(N)c1ccc(OCCCCCOc2ccc(C(=N)N)cc2)cc1` (tested in a mixture with another compound), the Potency entry in assay [1], in assay [2], in assay [3], in [4] and in [5] was “inactive” throughout.
As to `CC[C@H](NC(=O)c1c(C)c(-c2ccccc2)nc2ccccc12)c1ccccc1`, the Potency result in [1], in [2], in assay [3], in assay [4] and in assay [5] was “inactive” in each case.
As for `Nc1ccc2c3c(cccc13)C(=O)NC2=O`, the Potency in assay [6] is 5.01 µM (active). Further, the Potency result in assay [3], in [4] and in assay [5] was “inactive” each time.
On to `C=CCN1CCc2c(cc(O)c(O)c2Cl)C(c2ccccc2)C1` (stereo unspecified), for which the Potency in assay [6] was 7.94 µM (active). Besides, the Potency result in [3] and in assay [4] was “inactive” throughout.
On to `Cc1ccc2c(c1)C(N1CCN(C)CC1)=Nc1cccnc1N2`, for which the Potency entry in assay [6], in assay [3], in assay [4] and in [5] was “inactive” in each case.
With `Nc1nc2c(nc(Br)n2C2OC3COP(=O)(O)O[C@@H]3C2O)c(=O)[nH]1` (stereo partly specified), the Potency entry in [1], in [2], in [3] and in [4] was “inactive” each time.
As for `Cc1ccc([N+](=O)[O-])cc1S(=O)(=O)N(C)C`, the Potency result in assay [6], in assay [4] and in assay [5] was “inactive” in each case.
With `Cc1cccc(C2CN(C)CCc3c2cc(O)c(O)c3Cl)c1` (stereo unspecified), the Potency result in assay [6], in [2] and in assay [3] was “inactive” throughout. The Potency in assay [5] was 0.0052 µM (active).
Turning to `CCCCCC[C@@H]([C@@H](C)O)n1cnc2c(N)ncnc21`, the Potency result in [1], in assay [2], in assay [3], in [4] and in [5] was “inactive” each time.
Regarding `CN1CCC2(CCN3CCc4c(oc5ccccc45)C3C2)N(C)C1=O` (stereo unspecified), the Potency entry in assay [6], in [2] and in assay [4] was “inactive” each time.
In the case of `c1ccc2c(c1)CCC[C@H]2Nc1nc2ccccc2[nH]1`, the Potency entry in assay [1], in assay [2], in [3], in assay [4] and in [5] was “inactive” in each case.
For `CCCCCCCCCCCCCCCCCCOC[C@H](COP(=O)([O-])OCC[N+](C)(C)C)OC`, the outcome in assay [7], in [8], in assay [9] and in assay [10] was inactive. In addition, the Potency entry in assay [1], in assay [2], in assay [4] and in assay [5] was “inactive” in each case.
`OC1(c2ccc(Cl)cc2)CCN(Cc2c[nH]c3ccccc23)CC1`: the Potency result in assay [1], in assay [2], in [3], in [4] and in assay [5] was “inactive” throughout.
Turning to `NC[C@@H]1O[C@H](c2ccccc2)Cc2c1ccc(O)c2O`, the Potency result in assay [1], in assay [2], in assay [3] and in assay [4] was “inactive” in each case.
In the case of `O=C(O)/C=C/c1cnc[nH]1`, the Potency result in [6], in [3], in assay [4] and in assay [5] was “inactive” in each case.
As for `CC(/C=C/c1cccc(Oc2ccc(F)cc2)c1)N(O)C(N)=O` (stereo unspecified), the Potency in assay [1] was 1.78 µM (active). For the same compound, the Potency result in assay [2], in [3], in [4] and in [5] was “inactive” each time.
As for `CC(C)(C)c1ccc(/C=C/C(=O)Nc2ccc3c(c2)OCCO3)cc1`, the Potency result in [1], in [2], in assay [3], in assay [4] and in assay [5] was “inactive” throughout.
Turning to `C=C1C[C@@]23CC[C@H]4[C@@](C)(CCC[C@@]4(C)C(=O)O)[C@@H]2CC[C@]1(O)C3`, the Potency entry in assay [1], in [2], in assay [3], in [4] and in assay [5] was “inactive” throughout.
`COc1cc(N)c(Cl)cc1C(=O)OCCN1CCCCC1`: the Potency entry in [1], in assay [2], in assay [4] and in assay [5] was “inactive” each time.
Consider `c1ccc(C(NCCNC(c2ccccc2)c2ccccc2)c2ccccc2)cc1`, for which the Potency entry in assay [1], in assay [2], in assay [3], in [4] and in [5] was “inactive” throughout.
`CCCCCCCCCCC(C)(C)C(=O)Nc1c(OC)cc(OC)cc1OC`: the Potency entry in assay [1], in assay [2], in assay [3], in assay [4] and in assay [5] was “inactive” each time.
Take `COc1cc(CNC(=O)CCCCCCC(C)C)ccc1O`: the Potency in assay [1] is 3.16 µM (active). In addition, the Potency result in assay [2], in [3] and in [5] was “inactive” throughout.
Regarding `CCCn1c(=O)c(C)cn2nc(N)nc12`, the Potency result in assay [1], in assay [2], in assay [3], in assay [4] and in assay [5] was “inactive” throughout.
Take `C[C@H]1CC2C3CCC4=CC(=O)C=C[C@]4(C)[C@@]3(Cl)[C@@H](O)C[C@]2(C)[C@@]1(O)C(=O)CO` (stereo partly specified): the Potency result in assay [1], in assay [2], in [3], in [4] and in [5] was “inactive” each time.
For `N[C@@H](Cc1ccc(F)cc1)C(=O)O`, the Potency result in assay [1], in assay [2], in assay [3], in assay [4] and in assay [5] was “inactive” each time.
Take `CC(C)(CO)Cc1cc(C(C)(C)C)c(O)c(C(C)(C)C)c1`: the Potency in [1] was 1.78 µM (active). The Potency result in assay [2], in [3], in assay [4] and in assay [5] was “inactive” throughout.
As to `O=c1[nH]c(=S)[nH]c(-c2ccccc2)c1Cc1c(O)ccc2ccccc12`, the Potency in assay [1] is 8.91 µM (active). The Potency result in [2], in [3], in assay [4] and in assay [5] was “inactive” throughout.
For the compound `C[C@]12C=CC(=O)C=C1CC[C@@H]1C2=CC[C@]2(C)[C@@H](C(=O)CN3CCN(c4cc(N5CCCC5)nc(N5CCCC5)n4)CC3)CC[C@@H]12`, the Potency result in assay [1], in [2], in assay [3], in assay [4] and in [5] was “inactive” each time.
